Where “and” joins values, the source holds several entries; their conditions need not be identical. Identical values can stand only once. Records with an inconclusive call do not appear. Values without a mark were called inactive. Calls of active or inactive are those of the source. Unless noted, calls come from the whole dose curve.
What follows are compounds tested against Glucocorticoid receptor (Homo sapiens) (UniProt P04150) (assay: qHTS assay for small molecule agonists of glucocorticoid receptor signaling (AID 588532; active = well fitted curve in the direction sought with a large enough effect in the signal ratio, with a control signal flat; the % refers to the signal ratio;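 note: 100% = dexamethasone at 0.1 µM and 0% = DMSO only wells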)). Settings: HeLa MMTV-bla, beta-lactamase ratio, agonist, 18 h; active compounds read high; percent of dexamethasone control, DMSO zero.
In short: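 Using MMTV-bla HeLa cells in medium with 1% stripped FBS and 25 mM HEPES, compounds were titrated and incubated overnight-length (18 h). Beta-lactamase cleavage of CCF4 was quantified by dual-emission fluorescence.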

Glucocorticoid receptor (Homo sapiens), sequence (P04150 whole entry, looked up): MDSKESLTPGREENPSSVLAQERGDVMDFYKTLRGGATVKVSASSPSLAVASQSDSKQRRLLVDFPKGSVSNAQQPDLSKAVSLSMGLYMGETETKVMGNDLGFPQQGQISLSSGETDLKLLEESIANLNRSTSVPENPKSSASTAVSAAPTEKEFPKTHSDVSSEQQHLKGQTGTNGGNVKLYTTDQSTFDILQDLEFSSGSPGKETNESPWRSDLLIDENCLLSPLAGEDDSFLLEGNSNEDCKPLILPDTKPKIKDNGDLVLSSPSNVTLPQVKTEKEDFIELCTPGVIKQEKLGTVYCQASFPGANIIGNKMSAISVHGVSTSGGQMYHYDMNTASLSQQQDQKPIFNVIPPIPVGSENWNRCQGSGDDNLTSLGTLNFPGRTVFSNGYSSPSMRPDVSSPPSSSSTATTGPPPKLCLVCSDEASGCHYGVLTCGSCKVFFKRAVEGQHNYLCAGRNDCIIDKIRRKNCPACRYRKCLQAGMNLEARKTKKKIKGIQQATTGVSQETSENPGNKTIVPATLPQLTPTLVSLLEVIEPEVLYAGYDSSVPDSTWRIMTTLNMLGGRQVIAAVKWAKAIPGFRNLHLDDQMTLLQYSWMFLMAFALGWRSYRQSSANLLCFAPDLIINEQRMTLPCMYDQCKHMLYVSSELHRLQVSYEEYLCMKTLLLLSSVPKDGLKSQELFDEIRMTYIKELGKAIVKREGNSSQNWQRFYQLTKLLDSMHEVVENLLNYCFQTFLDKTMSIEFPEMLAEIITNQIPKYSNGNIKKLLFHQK

Row | Structure (SMILES) | activation
1 | CCOP(=S)(OCC)O/N=C(\C#N)c1ccccc1 | -3.68%
2 | CCNc1nc(Cl)nc(NCC)n1 | 3.33%
3 | C=CCOC(Cn1ccnc1)c1ccc(Cl)cc1Cl (stereo not drawn) | -7.13% and -8.27%
4 | Cc1ccc(N=CN(C)C=Nc2ccc(C)cc2C)c(C)c1 | 6.83%
5 | CN(C)C(=S)SSC(=S)N(C)C | 0.667% and -2.28%
6 | O=C(NC(=O)c1c(F)cccc1F)Nc1cc(Cl)c(OC(F)(F)C(F)C(F)(F)F)cc1Cl (stereo not drawn) | 15.8%
7 | N#Cc1nn(-c2c(Cl)cc(C(F)(F)F)cc2Cl)c(N)c1S(=O)C(F)(F)F (stereo not drawn) | -6.58%
8 | O=c1n(Cl)c(=O)n(Cl)c(=O)n1Cl | 0.274%
9 | O=C(CCl)c1ccc(Cl)cc1Cl | -10.9%
10 | C[C@H]1C(=O)O[C@@H]2CCN3CC=C(COC(=O)[C@](C)(O)[C@]1(C)O)[C@H]23 | 8.93%
11 | COP(=O)(OC)C(O)C(Cl)(Cl)Cl (stereo not drawn) | 3.67%

These compounds were tested against Glucocorticoid receptor (Homo sapiens) (UniProt P04150) (assay: qHTS assay for small molecule antagonists of glucocorticoid receptor signaling (AID 588533; active = well fitted inhibition curve with a large enough effect in the signal ratio, with a control signal flat, not every such curve was filed as active; the % refers to the signal ratio;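 note: cells stimulated with 2 nM dexamethasone as agonist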; note: potency is the fitted concentration of half-maximal effect; for activity change, negative = inhibition: % is set by controls: 0 for no effect and ±100 for the full control effect)). Settings: HeLa MMTV-bla, GRE beta-lactamase ratio, antagonist mode, 18 h; series mostly up to 76.8 µM; activity change, negative = inhibition: at the top concentration.
In short: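 Antagonist-mode qHTS: compound titrations added to GRE-bla HeLa cells, then dexamethasone 2 nM final; 18 h, 37 C. CCF4 FRET fluorescence normalized to dexamethasone and DMSO; IC50 from Hill fit.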

Row | Structure (SMILES) | activity change, negative = inhibition | Potency
12 | CCOP(=S)(OCC)O/N=C(\C#N)c1ccccc1 | 15.8% | –
13 | CCC(=O)O[C@H]1CC[C@H]2[C@@H]3CCC4=CC(=O)CC[C@]4(C)[C@H]3CC[C@]12C | – | 31.6 µM (active)
14 | CCNc1nc(Cl)nc(NCC)n1 | 3.53% | –
15 | C=CCOC(Cn1ccnc1)c1ccc(Cl)cc1Cl (stereo not drawn) | – | inactive
16 | COC(=O)C1=C(C)NC(C)=C(C(=O)OC)C1c1ccccc1[N+](=O)[O-] | – | 31.6 µM (active)
17 | Cc1ccc(N=CN(C)C=Nc2ccc(C)cc2C)c(C)c1 | 24.5% | –
18 | CN(C)C(=S)SSC(=S)N(C)C | 1.14% | –
19 | O=c1n(Cl)c(=O)n(Cl)c(=O)n1Cl | -2.72% | –
20 | O=C(CCl)c1ccc(Cl)cc1Cl | – | 14.1 µM (active)
21 | C[C@H]1C(=O)O[C@@H]2CCN3CC=C(COC(=O)[C@](C)(O)[C@]1(C)O)[C@H]23 | 8.62% | –

The compounds below were run against Peroxisome proliferator-activated receptor delta (Homo sapiens) (UniProt Q03181) (assay: qHTS assay for small molecule agonists of peroxisome proliferator-activated receptor delta signaling (AID 588534;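 note: 0% = DMSO basal wells and 100% = positive control agonist at 10 µM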)). Settings: HEK293T PPARdelta-UAS-bla, beta-lactamase ratio, 18 h; series mostly up to 76.7 µM; activation: at the top concentration.
In short: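 Cells carrying a PPAR-delta beta-lactamase reporter were treated with compounds for 18 h at 37 °C in agonist mode. CCF4 fluorescence was read after 2 h; EC50 and efficacy from Hill fits.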

Peroxisome proliferator-activated receptor delta (Homo sapiens), sequence (Q03181 whole entry, looked up): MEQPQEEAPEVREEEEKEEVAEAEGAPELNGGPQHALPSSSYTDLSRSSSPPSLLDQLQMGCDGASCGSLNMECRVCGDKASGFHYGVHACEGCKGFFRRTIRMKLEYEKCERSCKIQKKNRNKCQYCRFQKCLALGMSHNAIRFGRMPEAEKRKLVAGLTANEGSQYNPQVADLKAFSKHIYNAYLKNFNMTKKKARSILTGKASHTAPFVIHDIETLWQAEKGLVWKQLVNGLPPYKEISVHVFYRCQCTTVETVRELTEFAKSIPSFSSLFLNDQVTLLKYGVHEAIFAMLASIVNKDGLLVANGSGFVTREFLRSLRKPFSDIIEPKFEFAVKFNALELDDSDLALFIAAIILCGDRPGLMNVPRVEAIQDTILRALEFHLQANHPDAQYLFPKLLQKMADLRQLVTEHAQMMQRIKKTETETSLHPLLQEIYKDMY

Row | Structure (SMILES) | activation | outcome
22 | Cn1cnc2c1c(=O)[nH]c(=O)n2C | 4.94% | –
23 | CCCCC(CC)COC(=O)C(C#N)=C(c1ccccc1)c1ccccc1 (stereo not drawn) | 3.81% | –
24 | CCCCCC(N)=O | 5.04% | –
25 | CCOP(=S)(OCC)O/N=C(\C#N)c1ccccc1 | 13.8% | –
26 | Cc1ccc(O)cc1 | -2.24% | –
27 | Cc1c(N(C)C)c(=O)n(-c2ccccc2)n1C | – | inactive
28 | CCCCCCCC/C=C\CCCCCCCCN | -5.04% | –
29 | c1ccc2[nH]c(-c3cscn3)nc2c1 | – | inactive
30 | CN(C)C(=S)SC(=S)N(C)C | -0.599% | –
31 | CCC(=O)O[C@H]1CC[C@H]2[C@@H]3CCC4=CC(=O)CC[C@]4(C)[C@H]3CC[C@]12C | 0.811% | –
32 | CC1(C)[C@@H]2CC[C@@]1(C)C(=O)C2 | -4.9% | –
33 | C[C@]12CCC(=O)C=C1CC[C@@H]1[C@@H]2[C@@H](O)C[C@@]2(C)[C@H]1CC[C@]2(O)C(=O)CO | -5.67% | –
34 | FC(F)(F)C(Cl)Br (stereo not drawn) | 9.14% | –
35 | CCOC(=O)C(C)(C)Oc1ccc(Cl)cc1 | 3.47% | –
36 | C=CCOC(Cn1ccnc1)c1ccc(Cl)cc1Cl (stereo not drawn) | – | inactive
37 | CN(C)C(=S)SSC(=S)N(C)C | – | inactive
38 | C[C@]12C=CC(=O)C=C1CC[C@H]1[C@@H]3C[C@@H](O)[C@](O)(C(=O)CO)[C@@]3(C)C[C@H](O)[C@@]12F | 3.01% | –
39 | Nc1ccn([C@H]2CC[C@@H](CO)O2)c(=O)n1 | – | inactive
40 | CCCCCCCCCCCC[N+](C)(C)Cc1ccccc1 | -10.6% | –
41 | O=c1n(Cl)c(=O)n(Cl)c(=O)n1Cl | 4.07% | –
42 | O=C(CCl)c1ccc(Cl)cc1Cl | -3.5% | –
43 | C[C@H]1C(=O)O[C@@H]2CCN3CC=C(COC(=O)[C@](C)(O)[C@]1(C)O)[C@H]23 | 0.221% | –
44 | O=C1O[C@H]([C@@H](O)CO)C(O)=C1O | – | inactive
45 | C/C=C/c1ccc(O)c(OC)c1 | – | inactive
46 | COc1ccc(C(Cl)=C(c2ccc(OC)cc2)c2ccc(OC)cc2)cc1 | -1.92% | –
47 | COP(=O)(OC)C(O)C(Cl)(Cl)Cl (stereo not drawn) | 16.3% | –
48 | Nc1ccc(S(=O)(=O)Nc2nccs2)cc1 | -2.34% | –
